Measurements taken from PubChem BioAssay AID1159580 (chemical genetic matrix, 2015).
Screen size: about 5,500 compounds; about 2,000 (36%) were called active. Roughly 18% stayed inconclusive and do not appear here. Rule as the data show it: active = normalized growth mostly below about 0.91 (no sharp cut-off); inconclusive = no clear call, values can overlap the other calls; inactive = mostly above about 0.92. This is one part of the list.

Test: chemical genetic growth profiling, strain panel (AID 1159580);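 also: tested at 20 µM; growth read once vehicle control cultures reached saturation at 30 °C; 1 = growth at the plate median or of vehicle wells; lower values mean less growth of the strain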
Details: S. cerevisiae deletion strains, growth OD
[1] = locus YBR229C, strain ROT2, active compounds read low
[2] = locus YDL101C, strain DUN1, active compounds read low
[3] = locus YDL134C, strain PPH21, active compounds read low
[4] = locus YDR150W, strain NUM1, active compounds read low
[5] = locus YEL061C, strain CIN8, active compounds read low
[6] = locus YHR030C, strain SLT2, active compounds read low
[7] = locus YJR043C, strain POL32, active compounds read low
[8] = locus YLR039C, strain RIC1, active compounds read low
[9] = locus YMR263W, strain SAP30, active compounds read low
[10] = locus YMR307W, strain GAS1, active compounds read low
[11] = locus YNL322C, strain KRE1, active compounds read low
[12] = locus YPL055C, strain LGE1, active compounds read low

Measured: normalized growth

CCOC(=O)c1c(C)cc(O)c(C)c1O
inactive: locus YBR021W, strain FUR4, active compounds read low 0.975 | [1] 0.976 | locus YCL029C, strain bik1, active compounds read low 0.955 | locus YDL035C, strain GPR1, active compounds read low 1.01 | locus YDL074C, strain BRE1, active compounds read low 0.981 | [2] 0.986 | [3] 0.979 | locus YDL185W, strain tfp1, active compounds read low 0.969 | locus YDL192W, strain arf1, active compounds read low 0.931 | [4] 0.98 | locus YDR162C, strain NBP2, active compounds read low 0.966 | locus YDR502C, strain sam2, active compounds read low 0.929 | [5] 0.975 | locus YER110C, active compounds read low 0.938 | locus YER155C, strain BEM2, active compounds read low 0.941 | locus YER167W, strain BCK2, active compounds read low 0.961 | locus YGL078C, strain dbp3, active compounds read low 0.968 | locus YGL248W, strain PDE1, active compounds read low 0.992 | locus YGR135W, strain pre9, active compounds read low 0.931 | locus YGR252W, strain gcn5, active compounds read low 1.07 | [6] 0.978 | locus YHR079C, strain IRE1 (second series), active compounds read low 0.945 | locus YHR094C, strain hxt1, active compounds read low 0.932 | locus YHR129C, strain ARP1, active compounds read low 0.988 | locus YHR200W, strain rpn10, active compounds read low 0.933 | locus YIL066C, strain RNR3, active compounds read low 0.999 | locus YIL073C, strain SPO22, active compounds read low 1.02 | locus YIR030C, strain dcg1, active compounds read low 0.952 | locus YJL095W, strain BCK1, active compounds read low 0.936 | locus YJL134W, strain LCB3, active compounds read low 0.965 | locus YJL168C, strain set2, active compounds read low 0.945 | locus YJL187C, strain SWE1 (second series), active compounds read low 0.996 | [7] 0.949 | locus YKL009W, strain mrt4, active compounds read low 1.01 | locus YKL068W, active compounds read low 0.945 | locus YKL085W, strain MDH1 (second series), active compounds read low 0.943 | locus YKL085W, strain MDH1, active compounds read low 0.943 | [8] 1.04 | locus YLR058C, strain SHM2, active compounds read low 0.97 | locus YLR102C, strain apc9, active compounds read low 0.946 | locus YLR268W, strain sec22, active compounds read low 0.918 | locus YLR330W, strain CHS5, active compounds read low 0.976 | locus YML016C, strain PPZ1, active compounds read low 0.956 | locus YML032C, strain rad52, active compounds read low 0.917 | locus YML124C, strain tub3, active compounds read low 0.935 | locus YMR078C, strain ctf18, active compounds read low 0.924 | locus YMR223W, strain ubp8, active compounds read low 0.952 | [9] 0.97 | [10] 0.923 | locus YNL067W, strain RPL9B, active compounds read low 0.978 | locus YNL233W, strain BNI4, active compounds read low 0.956 | locus YNL250W, strain rad50, active compounds read low 0.963 | locus YNL271C, strain bni1, active compounds read low 0.941 | locus YNL298W, strain CLA4, active compounds read low 0.964 | [11] 0.968 | locus YNR052C, strain pop2, active compounds read low 0.993 | locus YOL006C, strain TOP1, active compounds read low 0.887 | locus YOL012C, strain htz1 0.713 | locus YOR061W, strain CKA2, active compounds read low 0.98 | locus YOR069W, strain VPS5, active compounds read low 0.975 | locus YOR136W, strain idh2, active compounds read low 0.957 | locus YOR144C, strain elg1, active compounds read low 0.939 | locus YOR184W, strain ser1, active compounds read low 0.89 | locus YOR316C, strain cot1, active compounds read low 0.959 | [12] 0.954 | locus YPR141C, strain kar3, active compounds read low 0.924 | locus YPR163C, strain tif3, active compounds read low 0.918 | locus YPR167C, strain met16, active compounds read low 0.945 | strain wtn01, active compounds read low 0.909
active: locus YDR101C, strain arx1, active compounds read low 0.901 | locus YDR318W, strain mcm21, active compounds read low 0.901 | locus YDR388W, active compounds read low 0.916 | locus YGL086W, strain mad1, active compounds read low 0.916 | locus YIL125W, strain kgd1, active compounds read low 0.922 | locus YKR001C, strain vps1, active compounds read low 0.887 | locus YLR371W, strain rom2, active compounds read low 0.717 | locus YLR418C, strain cdc73, active compounds read low 0.806 | locus YNL307C, strain MCK1, active compounds read low 0.875 | locus YOL147C, strain pex11, active compounds read low 0.914 | locus YPR119W, strain clb2, active compounds read low 0.928

CCOC(=O)c1[nH]c(Cc2[nH]c(C(=O)OCC)c(C)c2C)c(C)c1C
inactive: locus YAL013W, strain DEP1, active compounds read low 1 | [1] 1.02 | locus YCL061C, strain MRC1, active compounds read low 1.02 | [2] 1.03 | [3] 1.01 | [4] 0.978 | [5] 1.01 | locus YGR078C, strain PAC10, active compounds read low 1.02 | [6] 1.06 | locus YHR087W, strain rtc3, active compounds read low 1.01 | [7] 1.04 | locus YKL190W, strain CNB1, active compounds read low 1.01 | [8] 0.981 | locus YLR058C, strain SHM2 (second series), active compounds read low 1.02 | locus YLR085C, strain ARP6, active compounds read low 1.01 | locus YLR262C, strain YPT6, active compounds read low 0.981 | locus YML094W, strain GIM5, active compounds read low 0.988 | locus YMR219W, strain ESC1, active compounds read low 1.01 | [9] 1.02 | [10] 0.948 | locus YNL153C, strain GIM3, active compounds read low 1.02 | locus YNL298W, strain CLA4 (second series), active compounds read low 1.04 | [11] 1 | locus YNR030W, strain Alg12, active compounds read low 1.04 | [12] 0.994 | locus YPL241C, strain CIN2, active compounds read low 1.01 | locus YPR135W, strain CTF4, active compounds read low 1.08
